According to the supplement of paper PMC10849652:
About 7,900 targets were measured; listed, in parts, are those with a hit and a random draw of the rest. About 0.6% of all pairs of compound and target were hits.

compound: CCN(CC)Cc1ccc2cc(COC(=O)Nc3ccc(C(=O)NO)cc3)ccc2c1 [givinostat]; test: log2 fold change, soluble protein after heating vs DMSO (PISA); higher = thermal stabilisation; K562 cells, 10 uM, 30 min; active = over 0.2 and 3.5 SD of the protein, either way, in both replicates (recomputed)
Outline: (§1)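 K562 cells at 2×10^6 cells/mL were treated with 10 μM compound for 30 min. Aliquots were heated for 3 min across 48°C-58°C, pooled, and extracted in PBS with 0.5% NP-40 at 4°C; soluble protein was the supernatant after 21,000xg for 90 min. Soluble protein was quantified by TMTpro 16plex LC-MS/MS with channel sums equalised, and reported as log2 fold change in thermal stability against DMSO controls, with values from duplicates.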

Sequence of UniProt Q5JVF3 (Q5JVF3 whole entry, looked up): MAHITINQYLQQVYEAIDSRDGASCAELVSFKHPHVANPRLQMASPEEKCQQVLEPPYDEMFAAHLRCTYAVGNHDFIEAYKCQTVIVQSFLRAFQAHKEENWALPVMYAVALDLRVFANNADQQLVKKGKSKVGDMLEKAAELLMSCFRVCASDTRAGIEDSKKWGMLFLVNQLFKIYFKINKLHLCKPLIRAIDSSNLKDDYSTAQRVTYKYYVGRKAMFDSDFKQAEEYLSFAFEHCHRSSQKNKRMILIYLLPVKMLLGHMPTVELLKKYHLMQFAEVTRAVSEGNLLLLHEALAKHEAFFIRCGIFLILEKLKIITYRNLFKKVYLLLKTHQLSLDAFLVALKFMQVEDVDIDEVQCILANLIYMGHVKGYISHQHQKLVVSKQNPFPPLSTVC
Sequence of UniProt P0CAP2 (P0CAP2 whole entry, looked up): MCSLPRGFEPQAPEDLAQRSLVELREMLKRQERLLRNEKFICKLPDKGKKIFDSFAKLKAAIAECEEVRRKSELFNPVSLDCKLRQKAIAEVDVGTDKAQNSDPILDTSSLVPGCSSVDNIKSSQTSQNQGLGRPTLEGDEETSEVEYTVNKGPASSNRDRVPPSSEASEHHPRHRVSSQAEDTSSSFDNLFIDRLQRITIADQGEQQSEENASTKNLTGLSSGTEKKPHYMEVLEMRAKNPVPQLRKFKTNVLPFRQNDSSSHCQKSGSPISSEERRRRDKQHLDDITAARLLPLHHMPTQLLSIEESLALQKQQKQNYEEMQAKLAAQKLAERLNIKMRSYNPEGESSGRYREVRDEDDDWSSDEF
Sequence of UniProt P28340 (P28340 whole entry, looked up): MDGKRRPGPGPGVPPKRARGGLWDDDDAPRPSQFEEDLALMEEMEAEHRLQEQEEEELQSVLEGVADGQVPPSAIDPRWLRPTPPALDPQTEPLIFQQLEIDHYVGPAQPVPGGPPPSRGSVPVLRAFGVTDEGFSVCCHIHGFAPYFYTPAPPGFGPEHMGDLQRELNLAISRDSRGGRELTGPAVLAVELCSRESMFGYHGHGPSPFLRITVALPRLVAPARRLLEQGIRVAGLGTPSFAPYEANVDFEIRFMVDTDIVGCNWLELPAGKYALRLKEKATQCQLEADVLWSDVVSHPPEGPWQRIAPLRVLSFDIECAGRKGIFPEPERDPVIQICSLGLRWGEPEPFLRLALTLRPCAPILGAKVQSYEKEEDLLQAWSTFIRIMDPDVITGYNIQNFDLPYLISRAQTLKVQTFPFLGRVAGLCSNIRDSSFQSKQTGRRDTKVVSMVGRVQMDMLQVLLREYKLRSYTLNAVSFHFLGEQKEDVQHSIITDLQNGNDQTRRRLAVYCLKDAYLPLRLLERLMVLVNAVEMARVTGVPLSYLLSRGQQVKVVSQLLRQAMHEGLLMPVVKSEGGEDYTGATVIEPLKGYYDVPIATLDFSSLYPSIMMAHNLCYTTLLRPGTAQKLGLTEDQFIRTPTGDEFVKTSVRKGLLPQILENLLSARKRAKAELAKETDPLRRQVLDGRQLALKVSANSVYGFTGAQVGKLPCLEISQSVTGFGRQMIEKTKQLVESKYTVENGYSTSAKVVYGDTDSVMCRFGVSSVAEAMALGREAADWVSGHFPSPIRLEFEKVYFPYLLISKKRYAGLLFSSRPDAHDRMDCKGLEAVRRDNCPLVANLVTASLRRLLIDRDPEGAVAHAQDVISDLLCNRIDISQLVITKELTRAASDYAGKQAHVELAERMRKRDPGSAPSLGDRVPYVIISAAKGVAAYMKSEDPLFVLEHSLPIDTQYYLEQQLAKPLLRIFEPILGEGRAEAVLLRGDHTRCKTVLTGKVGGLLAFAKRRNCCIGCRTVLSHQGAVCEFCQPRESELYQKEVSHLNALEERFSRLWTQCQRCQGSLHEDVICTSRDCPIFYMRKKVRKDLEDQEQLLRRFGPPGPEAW
Sequence of UniProt P06737 (P06737 whole entry, looked up): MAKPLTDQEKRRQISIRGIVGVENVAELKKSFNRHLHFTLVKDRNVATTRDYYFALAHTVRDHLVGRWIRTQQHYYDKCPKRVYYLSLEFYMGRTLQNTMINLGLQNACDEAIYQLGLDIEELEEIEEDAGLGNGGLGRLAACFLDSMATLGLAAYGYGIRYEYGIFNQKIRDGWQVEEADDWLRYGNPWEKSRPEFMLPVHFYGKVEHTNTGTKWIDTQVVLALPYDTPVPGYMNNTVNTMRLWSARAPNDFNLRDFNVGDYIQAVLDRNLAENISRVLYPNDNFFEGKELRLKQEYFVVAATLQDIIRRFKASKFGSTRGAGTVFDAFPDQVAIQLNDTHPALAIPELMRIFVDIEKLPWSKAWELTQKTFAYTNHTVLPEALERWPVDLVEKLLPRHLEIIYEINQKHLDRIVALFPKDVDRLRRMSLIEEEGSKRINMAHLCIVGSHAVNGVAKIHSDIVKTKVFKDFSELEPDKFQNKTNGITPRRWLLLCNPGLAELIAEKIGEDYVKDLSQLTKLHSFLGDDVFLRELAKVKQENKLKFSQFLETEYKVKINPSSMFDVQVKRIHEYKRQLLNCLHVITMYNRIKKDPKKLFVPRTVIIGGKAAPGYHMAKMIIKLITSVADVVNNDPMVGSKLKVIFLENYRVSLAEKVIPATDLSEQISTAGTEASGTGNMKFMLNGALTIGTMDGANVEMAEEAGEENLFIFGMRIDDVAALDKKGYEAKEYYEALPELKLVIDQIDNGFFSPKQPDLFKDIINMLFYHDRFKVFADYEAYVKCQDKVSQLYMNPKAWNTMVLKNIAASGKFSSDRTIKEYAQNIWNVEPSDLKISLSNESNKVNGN
Sequence of UniProt Q16537 (Q16537 whole entry, looked up): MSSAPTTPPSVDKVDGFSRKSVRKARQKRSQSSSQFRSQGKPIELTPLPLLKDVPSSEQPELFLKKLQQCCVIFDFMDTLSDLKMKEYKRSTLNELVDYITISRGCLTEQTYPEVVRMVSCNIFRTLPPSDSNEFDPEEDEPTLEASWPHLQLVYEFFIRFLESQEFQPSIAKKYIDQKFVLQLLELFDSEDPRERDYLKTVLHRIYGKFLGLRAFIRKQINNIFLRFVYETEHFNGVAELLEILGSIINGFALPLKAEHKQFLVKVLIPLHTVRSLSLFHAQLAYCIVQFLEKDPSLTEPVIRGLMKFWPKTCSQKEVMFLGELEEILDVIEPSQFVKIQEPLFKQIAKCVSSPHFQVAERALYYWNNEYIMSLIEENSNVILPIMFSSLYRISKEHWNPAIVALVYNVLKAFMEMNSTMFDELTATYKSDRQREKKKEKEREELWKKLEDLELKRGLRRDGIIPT
Sequence of UniProt P0CG38 (P0CG38 whole entry, looked up): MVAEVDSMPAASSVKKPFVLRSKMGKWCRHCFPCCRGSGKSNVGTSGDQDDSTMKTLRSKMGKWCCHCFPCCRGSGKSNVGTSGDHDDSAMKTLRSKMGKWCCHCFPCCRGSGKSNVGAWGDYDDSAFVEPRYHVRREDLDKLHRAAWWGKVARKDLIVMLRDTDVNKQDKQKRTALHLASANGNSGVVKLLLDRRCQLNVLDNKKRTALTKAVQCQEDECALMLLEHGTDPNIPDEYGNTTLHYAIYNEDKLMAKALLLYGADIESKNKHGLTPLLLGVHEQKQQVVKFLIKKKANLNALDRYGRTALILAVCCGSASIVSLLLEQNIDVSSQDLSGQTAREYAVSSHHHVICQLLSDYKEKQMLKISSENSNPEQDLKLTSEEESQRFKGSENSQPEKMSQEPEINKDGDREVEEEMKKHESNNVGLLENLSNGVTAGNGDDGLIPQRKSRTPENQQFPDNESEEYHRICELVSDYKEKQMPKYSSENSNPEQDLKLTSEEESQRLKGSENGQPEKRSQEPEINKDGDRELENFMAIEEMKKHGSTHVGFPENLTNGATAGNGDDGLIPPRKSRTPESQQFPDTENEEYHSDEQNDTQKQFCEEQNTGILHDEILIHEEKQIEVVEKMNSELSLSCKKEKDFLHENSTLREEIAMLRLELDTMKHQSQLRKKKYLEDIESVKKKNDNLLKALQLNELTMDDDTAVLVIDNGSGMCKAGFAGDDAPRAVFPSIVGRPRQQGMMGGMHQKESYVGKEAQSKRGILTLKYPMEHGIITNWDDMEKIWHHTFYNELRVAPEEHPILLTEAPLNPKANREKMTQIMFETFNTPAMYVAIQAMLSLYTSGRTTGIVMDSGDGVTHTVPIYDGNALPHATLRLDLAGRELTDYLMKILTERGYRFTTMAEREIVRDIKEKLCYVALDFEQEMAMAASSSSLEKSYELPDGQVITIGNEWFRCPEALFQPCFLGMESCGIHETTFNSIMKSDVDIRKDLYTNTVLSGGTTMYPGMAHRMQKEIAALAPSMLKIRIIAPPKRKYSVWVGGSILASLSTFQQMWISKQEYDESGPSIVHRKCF
Sequence of UniProt Q99541 (Q99541 whole entry, looked up): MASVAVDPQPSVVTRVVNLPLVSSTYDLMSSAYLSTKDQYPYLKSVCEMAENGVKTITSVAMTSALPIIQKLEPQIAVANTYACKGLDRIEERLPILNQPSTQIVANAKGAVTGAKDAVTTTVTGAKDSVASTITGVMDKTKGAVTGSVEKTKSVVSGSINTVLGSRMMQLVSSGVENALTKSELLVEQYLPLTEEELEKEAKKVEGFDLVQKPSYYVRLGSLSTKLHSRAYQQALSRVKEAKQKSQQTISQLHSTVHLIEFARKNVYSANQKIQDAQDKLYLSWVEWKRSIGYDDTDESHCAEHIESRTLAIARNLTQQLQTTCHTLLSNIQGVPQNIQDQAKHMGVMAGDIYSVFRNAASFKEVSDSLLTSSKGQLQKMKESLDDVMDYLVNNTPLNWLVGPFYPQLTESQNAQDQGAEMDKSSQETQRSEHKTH
Sequence of UniProt Q9Y478 (Q9Y478 whole entry, looked up): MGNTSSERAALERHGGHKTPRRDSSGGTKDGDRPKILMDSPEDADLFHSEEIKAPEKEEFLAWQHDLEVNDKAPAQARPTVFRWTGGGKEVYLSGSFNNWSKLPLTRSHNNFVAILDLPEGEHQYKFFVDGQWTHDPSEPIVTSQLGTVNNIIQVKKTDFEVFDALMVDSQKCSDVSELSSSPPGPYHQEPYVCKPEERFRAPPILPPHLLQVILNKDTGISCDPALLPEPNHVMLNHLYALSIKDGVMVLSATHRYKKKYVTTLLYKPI

log2 fold change, inactive:
POLR2M (UniProt P0CAP2) -0.031
PCID2 (UniProt Q5JVF3) 0.114
PMPCA (UniProt Q10713) -0.019
POLA1 (UniProt P09884) 0.093
PDE2A (UniProt O00408) -0.043
PDCD4 (UniProt Q53EL6) 0.103
PURA (UniProt Q00577) -0.008
PPP1R14A (UniProt Q96A00) -0.004
PMM2 (UniProt O15305) 0.015
PTRH2 (UniProt Q9Y3E5) -0.064
PPP2R5E (UniProt Q16537) 0.032
PFAS (UniProt O15067) 0.05
PPP2R5A (UniProt Q15172) 0.026
PHKG2 (UniProt P15735) 0.01
PKM (UniProt P14618) 0
PSMD12 (UniProt O00232) -0.002
PRKAR1B (UniProt P31321) -0.036
POLR2K (UniProt P53803) -0.137
PLCB3 (UniProt Q01970) -0.014
PLIN2 (UniProt Q99541) -0.014
POTEI (UniProt P0CG38) -0.018
PTP4A1 (UniProt Q93096) -0.003
PI4K2A (UniProt Q9BTU6) -0.008
POLR3K (UniProt Q9Y2Y1) -0.013
PEX16 isoform 2 (UniProt Q9Y5Y5) 0.006
PIGT (UniProt Q969N2) -0.033
PRKAA1 isoform 2 (UniProt Q13131) -0.014
PTRHD1 (UniProt Q6GMV3) -0.008
PPIL2 (UniProt Q13356) 0.123
PEX13 (UniProt Q92968) -0.034
PSMD2 (UniProt Q13200) -0.048
PPID (UniProt Q08752) 0.122
POLD1 (UniProt P28340) 0.021
PDCD2L (UniProt Q9BRP1) -0.088
PRKAB1 (UniProt Q9Y478) 0.08
PSMD7 (UniProt P51665) -0.03
PYGL (UniProt P06737) 0.012

compound: CCN(CCCOc1ccc2c(Nc3cc(CC(=O)Nc4cccc(F)c4)[nH]n3)ncnc2c1)CCOP(=O)(O)O [barasertib]; test: as above
Outline: as §1

log2 fold change, inactive:
POLR2M (UniProt P0CAP2) -0.009
PCID2 (UniProt Q5JVF3) -0.016
PMPCA (UniProt Q10713) -0.027
POLA1 (UniProt P09884) 0.098
PDE2A (UniProt O00408) 0.011
PDCD4 (UniProt Q53EL6) 0.002
PURA (UniProt Q00577) -0.091
PPP1R14A (UniProt Q96A00) 0.013
PMM2 (UniProt O15305) 0.003
PTRH2 (UniProt Q9Y3E5) -0.022
PPP2R5E (UniProt Q16537) 0.027
PFAS (UniProt O15067) 0.061
PPP2R5A (UniProt Q15172) 0.002
PHKG2 (UniProt P15735) -0.079
PKM (UniProt P14618) -0.011
PSMD12 (UniProt O00232) -0.044
PRKAR1B (UniProt P31321) -0.12
POLR2K (UniProt P53803) 0.023
PLCB3 (UniProt Q01970) 0.018
PLIN2 (UniProt Q99541) 0.013
POTEI (UniProt P0CG38) 0
PTP4A1 (UniProt Q93096) 0.035
PI4K2A (UniProt Q9BTU6) -0.011
POLR3K (UniProt Q9Y2Y1) 0.003
PEX16 isoform 2 (UniProt Q9Y5Y5) -0.007
PIGT (UniProt Q969N2) 0.004
PRKAA1 isoform 2 (UniProt Q13131) 0.016
PTRHD1 (UniProt Q6GMV3) 0.034
PPIL2 (UniProt Q13356) 0.073
PEX13 (UniProt Q92968) 0.044
PSMD2 (UniProt Q13200) -0.057
PPID (UniProt Q08752) 0.057
POLD1 (UniProt P28340) 0.005
PDCD2L (UniProt Q9BRP1) 0.069
PRKAB1 (UniProt Q9Y478) 0.026
PSMD7 (UniProt P51665) -0.05
PYGL (UniProt P06737) -0.01
